Compound activity deposited in PubChem by National Center for Advancing Translational Sciences (NCATS).
L3MBTL1 inh: inhibitors of human L3MBTL1; Potency, µM (highest dose often 57.1 µM), without a hit: top-dose activity, negative = inhibition, hits mostly inhibitors; 230,000 compounds, 0.66% hits; AlphaScreen L3MBTL1–H3K9me1 peptide binding; AID 485360; note: nearly all actives have a fitted effect of over 60% in size
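Displacement of a biotinylated histone H3(1-15) peptide monomethylated at Lys9 (75 nM) from L3MBTL1 (50 nM) was measured by AlphaScreen after a 30 min room-temperature compound incubation; cefsulodin titration served as intraplate control.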
BLM inh-1: Bloom syndrome helicase (human) inhibition. P54132. recombinant BLM DNA unwinding, fluorescence dequenching. Potency, µM (titrated, usually from 56.1 µM), for the others: top-dose activity change, negative = inhibition, usual class: inhibitors. 350,000 compounds, 0.2% hits;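 note: plate controls were vehicle for no effect and no enzyme for full effect; nearly all actives have a fitted effect of over 35% in size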
WRN helicase inh: inhibitors of human WRN helicase | WRN helicase unwinding, fluorescent forked duplex, kinetic | Potency, µM (series often up to 114 µM), for the others: top-dose activity change, negative = inhibition, most hits filed as inhibitors | 360,000 compounds, 0.46% hits; note: nearly all actives have a fitted effect of over 55% in size
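WRN at 20 nM final preincubated with compound 15 min at room temperature; reaction started with 100 nM fluorophore/quencher forked duplex oligonucleotide and 2 mM ATP final. Unwinding followed kinetically by red fluorescence (ex 525, em 598 nm).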
FEN1 inh: human FEN1 inhibition | Recombinant FEN1 flap cleavage, fluorescence, 15 min | Potency, µM (series often up to 114 µM), without a hit: at the highest dose activity change, negative = inhibition, hits mostly inhibitors | 390,000 compounds, 0.35% hits; note: nearly all actives have a fitted effect of over 65% in size
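Steps: FEN1 (10 nM) dispensed; compound added by pin tool; 15 min at room temperature; substrate added to 50 nM final; reads at 0 min and 15 min; data normalized and fitted (four-parameter Hill).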
RECQ1 inh-1: inhibitors of human RECQ1 DNA helicase; P46063; RECQ1 DNA unwinding, red fluorescence kinetic read; Potency, µM (series often up to 57.3 µM), for inactives: at the highest dose activity, negative = inhibition, hits mostly inhibitors; 240,000 compounds, 0.54% hits; AID 2549;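 note: plate controls were vehicle for no effect and no enzyme for full effect; nearly all actives have a fitted effect of over 30% in size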
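50 nM RECQ1T1 preincubated 15 min with compound in Tris pH 8.0 buffer with MgCl2, DTT, Tween-20 and 2.5 ug/ml poly(dI-dC); started with 200 nM TAMRA/BHQ-2 forked duplex and 2 mM ATP. Unwinding read as fluorescence (525/598 nm), two reads 2 h apart.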
BLM inh-2: confirmation of inhibitors of human Bloom syndrome helicase BLM; shares compounds with BLM inh-1; BLM DNA unwinding, fluorescence quenching, biochemical; Potency, µM, for the others: max response, negative = inhibition, usual class: inhibitors; 220 compounds, 40% hits; AID 2585;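 note: strand separation dequenches TAMRA so unwinding raises red fluorescence; series mostly up to about 69 µM; nearly all actives have a fitted effect of over 45% in size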
RECQ1 inh conf: confirmation of human RECQ1 helicase inhibitors; shares compounds with RECQ1 inh-1; RECQ1 helicase DNA unwinding, fluorescence; Potency, µM (highest dose often 229 µM), for the others: at the top dose activity change, negative = inhibition, usual class: inhibitors; 610 compounds, 28% hits; note: nearly all actives have a fitted effect of over 45% in size
RECQ1 ADP FP: displaces ADP in a fluorescence polarization counter-screen for RECQ1 hits | ADP fluorescence polarization displacement counterscreen | 530 compounds, 27% hits | AID 2711 | shares compounds with RECQ1 inh-1 | Potency, µM (series often up to 228 µM), inactives show at the top dose activity change, negative = inhibition, actives largely listed as inhibitors; note: nearly all actives have a fitted effect of over 45% in size
RECQ1 inh-2: RECQ1 helicase inhibition confirmed, round 2. Potency, µM (titrated, usually from 119 µM), inactives show at the top dose activity, negative = inhibition, most hits filed as inhibitors. 1,100 compounds, 15% hits. shares compounds with RECQ1 inh-1. recombinant RECQ1 DNA unwinding, red fluorescence. AID 504841; note: nearly all actives have a fitted effect of over 50% in size
Starred values were filed as active, the others as inactive; i = inactive; ? = inconclusive; nt = not tested or not shown; ! = not active in a repeat; [ ] = another dose, or the depositor's remark. Compounds with a hit are over-represented: about 0.99% of the library has one in this group of screens. Calls come from the whole dose curve; as a rule, active = well fitted curve in the direction sought with a large enough effect; inconclusive = small, poorly fitted or top-dose-only effect, or another doubt; inactive = no such curve, though single readings can be large; an effect the other way counts as inactive or inconclusive. Unless noted, % is set by controls: 0 for no effect and ±100 for the full control effect; potency is the fitted concentration of half-maximal effect.

SMILES | L3MBTL1 inh | BLM inh-1 | WRN helicase inh | FEN1 inh | RECQ1 inh-1 | BLM inh-2 | RECQ1 inh-2 | others
O=C(O)CCC(=O)Nc1nc2nccc(-c3ccccc3)n2n1 | -18% | 9% | -1% | 3% | -25% | nt | nt | RECQ1 inh conf=?;RECQ1 ADP FP=-2%
CCN(C(=O)COC(=O)c1cc2c(s1)CCCC2)c1c(N)n(Cc2ccccc2)c(=O)[nH]c1=O | -28% | nt | -17% | 28% | nt | nt | nt
N#Cc1nc(Cc2ccccc2)oc1NCc1cccnc1 | -8% | 1% | -3% | -11% | -5% | nt | nt
CSc1ncc(Cl)c(C(=O)Nc2c(C(=O)Nc3cccc(C)c3)oc3ccccc23)n1 | nt | 0% | nt | -4% | nt | nt | nt
CC1=NN(c2ccc(Cl)c(C(=O)O)c2)C(=O)C1 | ? | -10% | ? | ? | 9% | nt | nt
COC(=O)c1c(NC(=O)CCCOc2cccc(C)c2)sc2c1CCC2 | nt | -3% | nt | 3% | nt | nt | nt
O=C(O)C1=CC(=C(c2ccc(O)c(C(=O)O)c2)c2ccc(O)c(C(=O)O)c2)C=CC1=O | ? | 2.8µM* | nt | 0.79µM* | 0.28µM* | 11µM* | nt | RECQ1 inh conf=0.26µM*;RECQ1 ADP FP=0%[25.6 µM]
COc1cccc(OC)c1-c1nn2c(-c3cc(-c4ccccc4)n[nH]3)nnc2s1 | -29% | 28µM* | 40µM* | 28µM* | 11µM* | ? | nt | RECQ1 ADP FP=91%[91.9 µM]
O=c1[nH]nc(CNc2ccc(O)cc2)c2ccccc12 | nt | 35µM* | -19%[57.1 µM] | -17% | 14µM* | -3% | -8% | RECQ1 inh conf=15%[114 µM];RECQ1 ADP FP=40µM*
Nc1ccc(N2CCCCC2)c2nonc12 | ? | 22µM* | ? | ? | ? | 1% | -2%
COc1ccc(NC(=O)CSc2nccn2Cc2ccccc2)cc1 | nt | 0% | -35% | 5% | nt | nt | nt
COc1cccc2c1C(=O)c1c(O)c3c(c(O)c1C2=O)C[C@@](O)(C(=O)CO)C[C@@H]3O[C@H]1C[C@H](N)[C@H](O)[C@H](C)O1 | -14% | 28µM* | 56µM* | -9% | 32µM*! | 41µM* | nt | RECQ1 inh conf=36µM*
Nc1ccc(N(CCO)CCO)cc1 | 13µM* | -27% | -30% | -23% | ? | nt | -5%
COc1ccc(C)cc1S(=O)(=O)Nc1ccncc1 | 10% | -6% | 0% | 2% | 20µM* | nt | -7%
C#CCOCCOCCOCCNc1nc(N2CCN(C(=O)Cn3cc(CCO)nn3)CC2)nc(N2CCN(C(=O)[C@H]([C@@H](C)CC)n3cc(CCCN=C(N)N)nn3)CC2)n1 | nt | nt | -6% | 1% | nt | nt | nt
COc1ccc(OC)c(C(=O)c2c(C)oc3cc(Br)c(O)c(CN(C)C)c23)c1 | nt | nt | -30% | -9% | nt | nt | nt
Oc1ccc([C@@H]2CNCCc3c2cc(O)c(O)c3Cl)cc1 | nt | ? | nt | nt | ? | ? | nt | RECQ1 inh conf=?;RECQ1 ADP FP=7.1µM*
O=C(c1ccccc1)c1ccc(OCCOCCN2CCN(Cc3ccccc3)CC2)cc1 | -8% | -9% | ? | -5% | ? | nt | 2%
O=C(O)c1ccccc1/C=N/NC(=O)c1cc(-c2ccco2)nc2ccccc12 | ? | 14µM* | ? | ? | 22µM* | ? | nt | RECQ1 inh conf=40µM*;RECQ1 ADP FP=40µM*
COc1ccccc1CNc1nc(-c2ccc(N(C)C)cc2)nc2ccccc12 | nt | 14µM* | nt | nt | ? | 23µM* | -2%
O=C(O)CCCCCN1C(=O)/C(=C\c2cn(-c3ccccc3)nc2-c2cccs2)SC1=S | ? | 16µM* | -16%[11.6 µM] | -5% | -9% | 32µM* | nt | RECQ1 inh conf=2%[69.1 µM]
COC(=O)C1=C(C(=O)OC)[C@@H]2N(Cc3ccccc3)c3ccccc3[C@@]23C[C@@H](C(=O)OC)N=C3N1 | nt | 0%[12.4 µM] | -8% | -5% | ? | nt | -8%
Oc1ccc(NCc2cccc(OCc3ccc(F)cc3)c2)cc1 | ? | 14µM* | 8% | ? | ? | ? | -18%
C=CCSc1nc2ccccc2c(=O)n1C1CCOC(C)(C)C1 (centres undefined) | 11% | -4% | -6% | 13% | 7% | nt | nt
O=C(COc1ccc([N+](=O)[O-])cc1)Nc1nnc(-c2cccnc2)s1 | ? | 16µM* | -18%[57.1 µM] | ? | ? | ? | ?
SMILES | L3MBTL1 inh | BLM inh-1 | WRN helicase inh | FEN1 inh | RECQ1 inh-1 | BLM inh-2 | RECQ1 inh-2 | others
CC(C)NS(=O)(=O)c1ccc(NC(=S)NC(=O)c2ccc(-c3ccccc3)cc2)cc1 | -2% | -9% | -11% | -8% | ? | nt | -7%
CS(=O)(=O)N1CCC(C(=O)Nc2ccc(F)c(Cl)c2)CC1 | -9% | -4% | -27% | 1% | nt | nt | nt
O=c1[nH]c(Nc2ccc(F)cc2)cc2ccccc12 | nt | 32µM* | -11% | 3% | ? | ? | -30%
Cc1cccc(N2CCC(N3CCN(C4CCCCC4)C(CCO)C3)CC2)c1C (centres undefined) | 16µM* | 14µM* | 0% | 13% | ? | 7% | -13%
O=C1C=C(NCc2ccc(Cl)cc2)CC(c2ccco2)C1 (centres undefined) | -13% | -8% | -15% | -15% | -6% | nt | nt
COC(=O)c1ccc(COc2ccc(/C=C(\C#N)c3nc4ccccc4[nH]3)cc2OC)o1 | 4% | 14µM* | ? | -11% | ? | ? | 79µM*
COC(=O)C1=C(C(=O)OC)[C@@H]2N(C)c3ccccc3[C@@]23C[C@@H](C(=O)OC)N=C3N1 | nt | -2%[12.4 µM] | 5% | -1% | 7%[11.5 µM] | nt | nt
O=C1CCCC/C1=C\Nc1ccc(O)cc1 | ? | -9% | -4% | -3% | ? | nt | -25%
CCC(=O)O[C@H]1C(O[C@@H]2C(C)[C@H](O[C@H]3C[C@@](C)(OC)C(O)C(C)O3)C(C)C(=O)OC(CC)[C@@](C)(O)C(O)[C@H](C)C(=O)C(C)C[C@]2(C)O)OC(C)CC1N(C)C (some centres undefined) | nt | 28µM* | nt | nt | 11µM* | 43µM* | nt | RECQ1 inh conf=36µM*
O=C(COC(=O)c1cncc(Br)c1)NCc1ccco1 | -89% | 22µM* | 50µM* | -17% | 14µM* | 18µM* | nt | RECQ1 inh conf=25µM*;RECQ1 ADP FP=50µM*
Cc1nn(C)c(C)c1NC(=O)CCCSc1nc(-c2ccco2)cc(C(F)(F)F)n1 | 4% | 2% | -2% | -11% | -6% | nt | nt
COc1ccc(-c2nc3cnc(N4CCNCC4)nc3n(Cc3cccc(OC)c3)c2=O)cc1 | nt | ? | nt | nt | ? | nt | ?
